Legend:
Assay in all cases: PBM binding z-score (relative to random genomic background probes); higher = stronger binding; sequences stand for … in GC…GCGATTGACAGCGTAGAATGAAGG
[1] = tested on: FXR:RXRa (NR concentration 270 nM, RXRa partner concentration 90 nM)
Outline: (§1)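 The probes on custom Agilent 4×180K protein-binding microarrays were double-stranded, with 34-nt variable regions bearing direct-repeat seeds, single-nucleotide variants, half-site ablations and random human genomic background sequences. Incubation lasted 1 h with ligand-free nuclear receptor dimers in PBS pH 7.4, 2% milk, 0.02% Triton X-100, 1 mM DTT, 0.2 mg/mL BSA and 0.4 mg/ml salmon testes DNA. Antibodies against each partner (one per run) detected bound dimers, and fluorescence scans were regression-normalized. Binding z-scores take the random background probes as reference.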

[2] = tested on: LXRa:RXRa (NR concentration 270 nM, RXRa partner concentration 90 nM)
Outline: as §1

[3] = tested on: LXRa homodimer (NR concentration 270 nM)
Outline: as §1

[4] = tested on: LXRb:RXRa (NR concentration 270 nM, RXRa partner concentration 90 nM)
Outline: as §1

[5] = tested on: LXRb homodimer (NR concentration 270 nM)
Outline: as §1

[6] = tested on: PPARa:RXRa (NR concentration 270 nM, RXRa partner concentration 90 nM)
Outline: as §1

[7] = tested on: PPARg:RXRa (NR concentration 180 nM, RXRa partner concentration 90 nM)
Outline: as §1

[8] = tested on: PPARg:RXRa 270nM:90nM, anti-RXR (NR concentration 270 nM, RXRa partner concentration 90 nM)
Outline: as §1

[9] = tested on: PPARg:RXRa 30nM:10nM, anti-RXR (NR concentration 30 nM, RXRa partner concentration 10 nM)
Outline: as §1

[10] = tested on: PPARg:RXRa 90nM:30nM, anti-RXR (NR concentration 90 nM, RXRa partner concentration 30 nM)
Outline: as §1

[11] = tested on: PPARg:RXRa DBDmut IVT, anti-RXR (DBD mutation: RXRa K156A/R161A, NR concentration 270 nM, RXRa partner concentration 90 nM)
Outline: as §1

[12] = tested on: PPARg:RXRa IVT, anti-PPARg (NR concentration 270 nM, RXRa partner concentration 90 nM)
Outline: as §1

[13] = tested on: PPARg DBDmut:RXRa IVT, anti-PPARg (DBD mutation: PPARg1 K132A/R137A, NR concentration 270 nM, RXRa partner concentration 90 nM)
Outline: as §1

[14] = tested on: PPARg DBDmut IVT, anti-PPARg (DBD mutation: PPARg1 K132A/R137A, NR concentration 270 nM)
Outline: as §1

[15] = tested on: PPARg homodimer (NR concentration 180 nM)
Outline: as §1

[16] = tested on: PXR:RXRa (NR concentration 270 nM, RXRa partner concentration 90 nM)
Outline: as §1

[17] = tested on: PXR homodimer (NR concentration 270 nM)
Outline: as §1

[18] = tested on: RARa:RXR (NR concentration 270 nM, RXRa partner concentration 90 nM)
Outline: as §1

[19] = tested on: RARa homodimer (NR concentration 270 nM)
Outline: as §1

[20] = tested on: RARb:RXRa (NR concentration 270 nM, RXRa partner concentration 90 nM)
Outline: as §1

Sequence	PBM binding z-score [1]	PBM binding z-score [2]	PBM binding z-score [3]	PBM binding z-score [4]	PBM binding z-score [5]	PBM binding z-score [6]	PBM binding z-score [7]	PBM binding z-score [8]	PBM binding z-score [9]	PBM binding z-score [10]	PBM binding z-score [11]	PBM binding z-score [12]	PBM binding z-score [13]	PBM binding z-score [14]	PBM binding z-score [15]	PBM binding z-score [16]	PBM binding z-score [17]	PBM binding z-score [18]	PBM binding z-score [19]	PBM binding z-score [20]
CCTAATGGGCCATTCAGAGGTCATTGATCATATG	2.75	4.67	6.94	4.05	1.04	3.68	1.37	2.27	0.458	1.54	2.5	2.39	0.168	0.266	2.02	4.59	1.84	4.39	0.847	3.27
CCTTAAGGGTCACTCCAGGTTATAGCATCGGAGT	6.75	7.97	3.36	5.9	0.565	5.33	4.86	5.1	2.01	4.34	3.17	4.07	0.0681	0.102	2.47	5.59	0.47	4.49	0.956	4.97
TCGAGTAGGTTAGGGGCATTCAGAATGGCGTCGA	0.42	0.257	-0.31	0.672	-0.239	1.39	0.676	1.98	1.13	1.76	1.95	1.44	-0.138	-0.987	1.13	0.245	0.264	0.141	-0.19	1.13
ATCTCTAGGTAAGACTCAGTTCCGTGAAGAACGC	0.132	0.397	0.225	0.111	0.896	-0.155	-0.0539	0.0133	-0.0195	0.0962	1.81	0.672	-0.309	0.647	0.0237	0.093	0.39	-0.00835	0.872	-0.0314
TTACCAAGGTGAAGGTCGTTGAGCCCTCTGTAGA	1.3	1.24	-0.339	0.883	-1.13	2.65	2.83	4.43	2.31	3.92	1.99	3.36	-0.0104	-0.329	0.702	1.16	-0.0928	1.57	-0.872	2.07
ATCCCAAGGTGATCGTGAGGTCGTTGATACTAAC	1.33	1.13	0.822	1.02	-0.338	1.16	0.11	0.0594	-0.299	-0.346	0.258	0.592	0.328	-0.0144	1.01	2.89	1.37	1.81	0.229	1.31
CAAACTAGGTCAAAGGTCAAAGGCGAGCCAACCA	8.49	7.21	4.91	7.14	2.68	7.65	14.2	11.5	14.7	13.9	8.87	9.3	4.87	2.24	4.33	6.93	1.55	9.2	2.6	5.86
TCGAGTAGGATAGGGGCATTCAGAATGGCGTCGA	0.0392	-0.388	-0.671	0.283	-0.491	0.262	0.0969	0.573	0.884	0.812	0.794	-0.24	-0.499	-1.34	0.0464	-0.136	-0.0675	-0.134	-0.862	0.225
CCTAGCAGGTCAGGGTCACTCAAGCATTTCGCTT	4.58	3.54	0.113	3.41	-0.723	4.61	3.59	4.22	1.09	3.27	3.35	4	-0.304	-1.12	2.56	3.91	0.115	4.5	0.487	4.2
TCGAGTTGGTCACGGAGGTCACACACGACGGGTA	3.27	3.24	1.8	3.05	-0.188	3.87	3.18	3.36	1.82	2.63	0.979	2.98	0.179	0.0233	2.35	4.79	1.32	4.55	0.63	3.84
TCTCGGAGGACACGAAGGTCAGTGCTTTCCAGAG	1.02	1.19	-0.141	0.731	-0.921	1.59	0.156	1.49	2.2	1.94	1.42	1.08	-0.7	-0.641	0.926	1.54	0.566	1.52	-0.39	3.29
CAAACTAGGTCAAAGGTCAAAGTCGAGCCAACCA	8.73	7.31	6.02	7.38	3.55	7.8	14	11.4	12.3	13.1	8.73	9.33	2.23	2.15	5.09	7.21	2.02	8.8	3.18	5.96
CCTGCTAGGTCATGATCAGCTAATCTACAGTATG	3.25	2.63	0.02	1.94	-0.0541	3.31	2.28	2.56	0.674	1.56	4.52	3.32	0.5	0.49	0.98	1.19	-0.328	2.08	0.216	3.7
